About 2,900 (0.81%) of roughly 360,000 compounds were called active.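 Rule for the calls: active = inhibition above the mean inhibition across every tested compound plus 3 SD (cut at about 22% in these data); inactive = the rest.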 The entries come from a sample that favours actives as a whole.

The target of this experiment is Perilipin-5 (Homo sapiens) + 1-acylglycerol-3-phosphate O-acyltransferase ABHD5 (Homo sapiens) (UniProt Q00G26+Q8WTS1). The experiment is described as follows: blockers of ABHD5 binding to perilipin-5 – cell lysate, split luciferase complementation, luminescence, primary screen (AID 602281).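 Note: 0% = DMSO only wells and the 100% control is not disclosed.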 Conditions: Split G. princeps luciferase complementation, 4 h, at 4 µM, hits give high values.
Sequence of Perilipin-5 (Homo sapiens) + 1-acylglycerol-3-phosphate O-acyltransferase ABHD5 (Homo sapiens) (Q00G26 whole entry, looked up): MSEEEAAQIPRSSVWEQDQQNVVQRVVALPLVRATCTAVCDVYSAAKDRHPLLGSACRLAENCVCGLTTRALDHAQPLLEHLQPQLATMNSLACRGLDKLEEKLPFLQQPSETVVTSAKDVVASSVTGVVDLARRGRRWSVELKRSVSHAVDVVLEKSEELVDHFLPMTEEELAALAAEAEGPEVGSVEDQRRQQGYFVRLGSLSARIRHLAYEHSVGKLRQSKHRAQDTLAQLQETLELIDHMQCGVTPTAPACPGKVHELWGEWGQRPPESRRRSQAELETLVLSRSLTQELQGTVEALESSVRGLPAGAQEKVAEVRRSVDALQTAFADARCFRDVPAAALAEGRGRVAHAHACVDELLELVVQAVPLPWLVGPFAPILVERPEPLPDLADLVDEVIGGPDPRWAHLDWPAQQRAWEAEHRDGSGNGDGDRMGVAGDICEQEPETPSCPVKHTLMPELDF
Sequence of Perilipin-5 (Homo sapiens) + 1-acylglycerol-3-phosphate O-acyltransferase ABHD5 (Homo sapiens) (Q8WTS1 whole entry, looked up): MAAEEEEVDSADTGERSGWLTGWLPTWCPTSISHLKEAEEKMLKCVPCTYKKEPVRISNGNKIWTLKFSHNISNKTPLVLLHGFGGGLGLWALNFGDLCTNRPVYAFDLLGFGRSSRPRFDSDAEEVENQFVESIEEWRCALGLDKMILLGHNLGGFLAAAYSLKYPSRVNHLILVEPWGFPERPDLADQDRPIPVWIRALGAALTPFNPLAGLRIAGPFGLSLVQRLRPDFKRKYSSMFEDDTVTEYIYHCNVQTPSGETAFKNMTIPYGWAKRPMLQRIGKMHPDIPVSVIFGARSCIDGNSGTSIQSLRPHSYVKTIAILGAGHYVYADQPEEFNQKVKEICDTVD
For the compound `c1ccc2c(c1)C(=NC1CCCCC1)NC2=NC1CCCCC1`, the inhibition is 10.2% (inactive).

`CC1(C(=O)NCc2cccc3ccccc23)CCN1Cc1ccc(-c2ccccc2)o1` (centres undefined): the inhibition was 40.4% (active).

Regarding `CCC1(c2ccccc2)NC(=O)N(CC(=O)Nc2ccccc2C(=O)NC2CCCC2)C1=O` (centres undefined), the inhibition was -4.04% (inactive).

With `Cc1nc(-c2ccc(Cl)cc2)sc1C(=O)CBr`, the inhibition was 9.2% (inactive).

Take `C#CCOCCOCCOCCNc1nc(N2CCOCC2)nc(N2CCN(C(=O)[C@H](Cc3ccc(O)cc3)n3cc(CCO)nn3)CC2)n1`: the inhibition was -5.39% (inactive).

With `CCCCC(=O)N/N=C(\C)CC(=O)Nc1cc(Cl)ccc1OC`, the inhibition is 22.2% (active).

On to `COC(C[C@@H]1O[C@@H]1C(=O)[C@H](C)OCc1ccccc1)OC`, for which the inhibition was -0.78% (inactive).

Turning to `COc1ccc(C(C[N+](=O)[O-])n2nc(C)cc2C)cc1` (centres undefined), the inhibition is 54.3% (active).

Turning to `OC(CNCC1CCCO1)Cn1c2ccc(Br)cc2c2cc(Br)ccc21` (centres undefined), the inhibition was 27.7% (active).

As to `COc1ccc(C(=O)CCc2ccccc2O)c(OC)c1`, the inhibition is 0.27% (inactive).

In the case of `Cc1[nH]c(=O)c(C(=O)/C=C/c2ccccc2)c2c1CCCC2`, the inhibition was 32.6% (active).

Take `COC(=O)[C@@]12C[C@@H](CC(=O)N3CCC(c4ccccc4)CC3)C(=O)N(Cc3ccccc3)C1=CCC(C)(C)C2`: the inhibition was 4.36% (inactive).

`CC(=O)N(c1ccc2oc(=O)sc2c1)S(=O)(=O)c1ccc(C)cc1`: the inhibition is 36.7% (active).

Take `CN(C)c1cc(N)c2ccccc2n1` (tested in a mixture with another compound): the inhibition is -3.32% (inactive).

`Cc1ccc(S(=O)(=O)N(C)C)cc1NC(=O)c1n[nH]c(=O)c2ccccc12`: the inhibition was 5.24% (inactive).

Take `Cc1ccc(Cc2c(-c3ccccc3)nc3ccc(Cl)cn23)cc1`: the inhibition was -3.87% (inactive).

For the compound `Cc1cc2c(c(=O)n1C)C(C(C)C)C(C#N)=C(N)O2` (centres undefined), the inhibition was 1.5% (inactive).

`CC(C)(C)NC(=O)C(CCc1ccccc1)n1c(=O)c(-c2ccccc2)nc2ccccc21` (centres undefined): the inhibition is 22.9% (active).

On to `COc1ccc(S(=O)(=O)Nc2ccc3oc(C)c(C(C)=O)c3c2)cc1`, for which the inhibition is 4.01% (inactive).

`COc1ccc(-n2cc(CNC3CCOCC3)c(-c3cccc(F)c3)n2)cc1`: the inhibition is 24.7% (active).

For `CC(C)c1nnc(NC(=O)C2CC(=O)N(CCc3ccc(F)cc3)C2)s1` (centres undefined), the inhibition is -0.4% (inactive).

As for `CCOC(=O)c1sc(N)c(C#N)c1COC(=O)C1=COCCO1`, the inhibition is -2.21% (inactive).

As to `O=c1oc2c(CN3CCCCC3)c(O)ccc2c2c1CCCCC2`, the inhibition was -1.69% (inactive).

`COC(=O)[C@@]1(Cc2ccc(F)cc2)[C@H]2c3cc(C(=O)N4CCCC4)n(C[C@H](O)CO)c3C[C@H]2CN1C(=O)c1ccccc1`: the inhibition is 6.42% (inactive).

Take `CC(/C=C/c1ccccc1)=N\NC(=O)C1CC1(C)c1ccccc1` (centres undefined): the inhibition is -4.04% (inactive).

With `CC(=O)Oc1ccc(C)cc1N1C(=O)c2ccc(C(=O)O)cc2C1=O`, the inhibition was 0.33% (inactive).

For `COc1ccc(C2OC(CCc3ccccc3)Cc3[nH]c(=S)[nH]c(=O)c32)cc1` (centres undefined), the inhibition was -6.49% (inactive).

On to `COCCNC(=O)c1ccc(Cn2c(SCC(=O)NCC3CCCO3)nc3ccc(Br)cc3c2=O)cc1` (centres undefined), for which the inhibition was -3.04% (inactive).

Consider `O=C(CN1C2CCC1CC(NC(=O)C1CC1)C2)NCc1ccccc1` (centres undefined), for which the inhibition is -2.07% (inactive).

Consider `COc1ccc(/C=C/C(=O)NC(=S)N2CCCC(C(N)=O)C2)cc1` (centres undefined), for which the inhibition is -2.44% (inactive).

With `CCOC(=O)/C(=C\c1ccc([N+](=O)[O-])cc1)C(=O)c1cc(C(C)=O)c(Nc2ccccc2)s1`, the inhibition is -2.52% (inactive).

Regarding `CC(=O)Nc1ccc(C(=O)/C=C/c2ccc[nH]2)cc1`, the inhibition was 11.6% (inactive).

For `O=C(Cc1ccccc1)N1CCN(S(=O)(=O)c2ccc([N+](=O)[O-])cc2)CC1`, the inhibition was 1.18% (inactive).

For the compound `COc1ccc(C(C(=O)NC(C)(C)C)N(C(=O)Cn2nnc3ccccc32)c2ccc(C(C)=O)cc2)cc1O` (centres undefined), the inhibition is -5.36% (inactive).

Consider `Cc1nc([N+](=O)[O-])nn1C12CC3CC(CC(Br)(C3)C1)C2`, for which the inhibition was -11.4% (inactive).

Turning to `CCN1CCN(C(=O)Cn2nc(C)n3c(cc4c(OC)cccc43)c2=O)CC1`, the inhibition was 0.48% (inactive).

Consider `O=C(/C=C/c1ccccc1)c1ccccc1O`, for which the inhibition is 22.9% (active).

As for `Cc1ccn(C(CC(=O)c2ccc(Br)cc2)C(=O)O)n1` (centres undefined), the inhibition was 33.3% (active).

Take `CCCOc1ccc(C(=O)C(CCC(CNCC)C(=O)c2ccc(OCCC)cc2)CNCC)cc1` (centres undefined): the inhibition was 34.9% (active).

Take `COc1ccc(CNC(=O)/C(C#N)=C/c2cccc(OC)c2OC)cc1`: the inhibition is 36% (active).

As for `CCC(=O)NC(Nc1cc(C)ccn1)(C(F)(F)F)C(F)(F)F`, the inhibition is 7.47% (inactive).

Consider `CCSc1nc(O)c(C(c2cccc(OC)c2)c2c(O)nc(SCC)[nH]c2=O)c(=O)[nH]1`, for which the inhibition was -4.24% (inactive).

Regarding `CCS(=O)(=O)Nc1ccc(C(=O)NCCSc2ccccc2)cc1`, the inhibition is -5.43% (inactive).

On to `Cc1ccsc1C(=O)NC1CCCCC1C` (centres undefined), for which the inhibition is 4.79% (inactive).

For `CCCn1c(SCC(=O)Nc2c(C)cccc2C)nnc1C(C)C`, the inhibition was 5.88% (inactive).

For the compound `COc1ccccc1C(=O)NCC(=O)OCC(=O)NNC(=O)c1ccc(Br)cc1`, the inhibition was -4.52% (inactive).

Turning to `c1cc(-c2ccc3[nH]ccc3c2)n2ccnc2c1`, the inhibition was 0.38% (inactive).

As for `COc1ccc(C(=O)C(OP(=O)(OC)OC)c2ccccc2OC)cc1` (centres undefined), the inhibition is 0.08% (inactive).

As for `CCN(CC(=O)Nc1c(F)cccc1F)C(=O)c1ccc(-c2ccc(C(C)=O)cc2)o1`, the inhibition was -6.21% (inactive).

As to `Cc1ccn2c(=O)nc(SCC(=O)NCc3ccc4c(c3)OCO4)nc2c1`, the inhibition was -8.67% (inactive).

With `O=C(COc1ccc(S(=O)(=O)N2CCCCC2)cc1)NCc1ccccn1`, the inhibition was -0.42% (inactive).

With `Nn1c(SCc2ccccc2)nnc1C1CCCCC1`, the inhibition is 7.84% (inactive).

As to `O=C1C=CC(=O)N1c1ccc(N2CCCCC2)cc1`, the inhibition is 29% (active).

In the case of `COc1ccc(-c2cc3n(n2)CCc2nc4ccccc4n2-3)cc1`, the inhibition is 5.6% (inactive).

Consider `Cc1cc(C)c(C#N)c(SCS(=O)c2ccc(C(C)(C)C)cc2)n1` (centres undefined), for which the inhibition was 5.68% (inactive).

In the case of `COc1ccc(C(=O)/C=C/Nc2ccccn2)cc1`, the inhibition was 0.9% (inactive).

For `O=[N+]([O-])c1ccc(N=NNc2ccc([N+](=O)[O-])cc2)cc1`, the inhibition was -4.36% (inactive).

As to `C[C@@H](CN1CCC[C@H]1CN1C(N)=NC[C@@H]1Cc1ccccc1)N1C[C@@H](Cc2ccccc2)N(CCCC2CCCC2)C1=N`, the inhibition was 34.8% (active).

On to `Cc1noc(C)c1NC(=O)Nc1ccc2c(c1)C(=O)N([C@H](C)CO)C[C@H](C)[C@@H](CN(C)S(=O)(=O)c1cn(C)cn1)O2`, for which the inhibition is 3.26% (inactive).

As to `Cc1nn(C)c(C)c1C(C)NC(=O)c1ccc(OC2CCN(Cc3ccccn3)CC2)cc1` (centres undefined), the inhibition was 11.1% (inactive).

Turning to `CCN1CCC(O)(/C=C/c2ccc(C)cc2)C(C(=O)/C=C/c2ccc(C)cc2)C1` (centres undefined), the inhibition is 75% (active).

In the case of `CCOc1cc(C(=O)Nc2c(C)ccc3nsnc23)cc(OCC)c1OCC`, the inhibition is -10.9% (inactive).

As for `CCC1CCCCN1C(=S)Nc1ccc(S(=O)(=O)Nc2ncccn2)cc1` (centres undefined), the inhibition was -5.25% (inactive).

With `Cc1ccc(Cn2c(C)nc3c(c2=O)c2nc4ccccc4nc2n3Cc2ccco2)cc1`, the inhibition is 65.3% (active).

In the case of `CC1CC(C)CN(CC(=O)Nc2ccc(S(N)(=O)=O)cc2)C1` (centres undefined), the inhibition was -3.77% (inactive).

As for `Cc1ccc(/C=C/C(=O)OCC(=O)NCc2ccc(Cl)cc2)o1`, the inhibition is 5.48% (inactive).

For the compound `Fc1ccc(CNCc2ccc(Br)cc2)cc1`, the inhibition was 3.28% (inactive).

In the case of `O=C(Nc1nccs1)C1CCN(S(=O)(=O)c2ccc(Cl)c(C(F)(F)F)c2)CC1`, the inhibition is -4.59% (inactive).

Regarding `COc1ccc(NC(=O)ON=C2c3ccccc3-c3ccccc32)cc1`, the inhibition is -4.58% (inactive).

Consider `CCN(C(=O)CSc1nnnn1-c1ccccc1OC)C1CCS(=O)(=O)C1` (centres undefined), for which the inhibition was 0.5% (inactive).

Regarding `COc1ccc(C(=O)CCC(=O)Nc2cccnc2)c(OC)c1`, the inhibition is -5.28% (inactive).

`CC1Cc2ccccc2N1CC(=O)Nc1ccc2c(c1)OC(F)(F)O2` (centres undefined): the inhibition was -17.3% (inactive).

In the case of `CC1(C(=O)NS(=O)(=O)c2ccc(C#N)cc2)CCN1C(=O)c1ccc(C2CCCCC2)cc1` (centres undefined), the inhibition is -0.02% (inactive).

Regarding `O=C(CCCN1C(=O)C(c2ccccc2)Oc2cccnc21)Nc1ccccc1Br` (centres undefined), the inhibition is 6.82% (inactive).

Take `O=C(/C=C/Sc1ncn[nH]1)c1ccc(Cl)cc1`: the inhibition is 57.9% (active).

On to `Cc1ccnc(NC(=O)CCC(=O)N(CC(=O)NCCc2ccccc2)Cc2cccs2)c1`, for which the inhibition was 1.17% (inactive).

For the compound `CCC(=O)Nc1ccc(C(=O)CSc2nnc(CNc3ccc(Cl)cc3)o2)cc1OC`, the inhibition is -15.2% (inactive).

Take `COc1cc(OC)cc(C(=O)NNC(=O)CNC(=O)c2ccc(Br)o2)c1`: the inhibition was 1.69% (inactive).

Consider `O=C(CCNS(=O)(=O)c1ccccc1C(F)(F)F)Nc1ccncc1`, for which the inhibition is 3.18% (inactive).

In the case of `CC1(C(=O)O)CCN1C(=O)/C=C/c1ccccc1` (centres undefined), the inhibition was -1.15% (inactive).

For `O=C(NC1CCN(S(=O)(=O)c2ccc(F)cc2)CC1)c1ccccc1`, the inhibition was 4.55% (inactive).

For `CCc1nnc(NC(=O)c2ccco2)s1`, the inhibition was 3.45% (inactive).

On to `CN(CC(=O)NCCc1ccccc1)S(=O)(=O)c1cnc[nH]1`, for which the inhibition was 1.21% (inactive).

On to `COc1ccccc1C1/C(=C(/O)c2ccc(C)cc2)C(=O)C(=O)N1Cc1ccco1` (centres undefined), for which the inhibition is 28.4% (active).

For the compound `CC1=C(C(=O)N2CCOCC2)CC(CC(=O)NCc2ccco2)C(=O)N1Cc1ccc(F)cc1` (centres undefined), the inhibition is 5.09% (inactive).

As to `COc1ccc(/C(O)=C2/C(=O)C(=O)N(CC3CCCO3)C2c2ccc(OC)c(OC)c2)cc1` (centres undefined), the inhibition was 1.46% (inactive).

For `Cc1ccc(-n2c(SCC(=O)Nc3ncc(Cl)cc3Cl)nc3ccccc32)cc1`, the inhibition was -7.45% (inactive).

`N#Cc1ccccc1S(=O)(=O)N1CCN(C(=O)c2cc(-c3ccccc3)nn2-c2ccccc2)CC1`: the inhibition was -8.95% (inactive).

Take `Cc1cc2c(c(=O)n1Cc1ccco1)C(c1ccccc1)C(C#N)=C(N)O2` (centres undefined): the inhibition was 36.4% (active).

For the origin of these results see PubChem BioAssay AID602281 (The Scripps Research Institute Molecular Screening Center, 2012).
